# From PubChem BioAssay (NCATS)
# A number with no mark means an inactive call. Inconclusive results are not listed. A call without a number means that no potency is given here. Calls of active or inactive are those of the source. Unless noted, calls come from the whole dose curve; as a rule, active = well fitted curve in the direction sought with a large enough effect; inconclusive = small, poorly fitted or top-dose-only effect, or another doubt; inactive = no such curve, though single readings can be large; an effect the other way counts as inactive or inconclusive.
# Columns and labels:
# [1] = target: Voltage-gated inwardly rectifying potassium channel KCNH2 (Homo sapiens) (UniProt Q12809); experiment: qHTS Assay for Small Molecule Inhibitors of the Human hERG Channel Activity (AID 588834);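 note: lower thallium flux fluorescence means stronger hERG block; nearly all actives have a fitted effect of over 50% in size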; note: potency is the fitted concentration of half-maximal effect
# Outline: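 Thallium serves as surrogate for K+ influx through BacMam-delivered hERG in U2OS cells. Compounds are added for about 10 minutes after dye loading; stimulation buffer then starts flux, monitored kinetically on FDSS.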
# [2] = target: Luciferin 4-monooxygenase (Photinus pyralis) (UniProt P08659); experiment: Biochemical firefly luciferase enzyme assay for NPC (AID 624030); note: nearly all actives have a fitted effect of over 70% in size; note: potency is the fitted concentration of half-maximal effect
# Outline: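 Counter-screen for direct inhibition of the luciferase enzyme by approved-drug library compounds, run at 10 nM enzyme in 50 mM Tris acetate (final). Luminescence was read within 5 min of enzyme-buffer addition and normalized to PTC124 versus DMSO (0%).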
# [3] = S16 Schwann cell viability assay (CellTiter-Glo assay) (AID 624031); note: nearly all actives have a fitted effect of over 70% in size; note: potency is the fitted concentration of half-maximal effect
# Outline: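 This viability control uses native rat S16 Schwann cells grown in DMEM plus 10% FBS. After a 24 h compound treatment at 37 °C, CellTiter-Glo luminescence reports ATP content, scaled against DMSO-treated and cell-free wells.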
# [4] = S16 Schwann cell PMP22 intronic element firefly luciferase assay (AID 624032); note: nearly all actives have a fitted effect of over 30% in size; note: potency is the fitted concentration of half-maximal effect
# Outline: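 Rat S16 Schwann cells stably carrying a PMP22 intronic element-driven Fluc reporter were seeded overnight, then exposed to compounds for 24 h at 37 °C. Luminescence was normalized to PTC124 (positive control) and DMSO (0% activity).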
# [5] = S16 Schwann cell PMP22 intronic element beta-lactamase assay (AID 624044; calls by dose curve; note: nearly all actives have a fitted effect of over 15% in size); details: S16 rat Schwann cells, PMP22 element beta-lactamase FRET, 24 h; ratio activity, negative = inhibition: at 38.3 µM (top of the series) unless noted
# Outline: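 Beta-lactamase reporter under a PMP22 intronic regulatory element in stable S16 rat Schwann cells; 24 h compound exposure. 460 nm blue signal normalized between DMSO (0%) and potassium clavulanate, with 535 nm FRET tracking viability; curves classed by r2 and response.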
# [6] = qHTS assay for small molecule agonists of the antioxidant response element (ARE) signaling pathway (AID 651741; active = well fitted activation curve with a large enough effect in the signal ratio; the % refers to the signal ratio; note: potency is the fitted concentration of half-maximal effect)
# Outline: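 Beta-lactamase reporter expression driven by the antioxidant response element in HepG2 cells was detected by fluorescence with LiveBLAzer B/G FRET substrate (2 h, room temperature) following 16 h compound treatment at 37 C.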
# [7] = qHTS assay for small molecule activators of the p53 signaling pathway (AID 651743; active = well fitted activation curve with a large enough effect in the signal ratio, not every such curve was filed as active; the % refers to the signal ratio); details: HCT-116 p53RE-bla, beta-lactamase FRET ratio, 16 h; activation: hits give high values
# Outline: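 Here HCT-116 cells with an integrated p53-responsive beta-lactamase gene were incubated with compounds (16 hours, 37 C) after a 5-hour plating period; beta-lactamase activity was detected as fluorescence intensity via B/G FRET substrate.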
# [8] = qHTS assay for small molecule activators of the nuclear factor-kappa B (NF-kB) signaling pathway (AID 651749; active = well fitted activation curve with a large enough effect in the signal ratio; the % refers to the signal ratio); details: NF-kB-bla ME-180 cells, beta-lactamase FRET ratio, 16 h; hits give high values
# Outline: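 Beta-lactamase reporter expression, controlled by NF-kB response elements in ME-180 cells, was quantified fluorometrically via FRET disruption; cells at 2,000/well had been incubated with 23 nL test compound for 16 hr.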
# [9] = qHTS assay for small molecule disruptors of the mitochondrial membrane potential - 1 hr assay (AID 651754; calls by dose curve; note: nearly all actives have a fitted effect of over 35% in size)
# Outline: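 In this qHTS format, a 1 hr compound treatment of HepG2 cells precedes Mito-MPS staining, and membrane potential is judged from aggregate (red) against monomer (green) fluorescence intensity.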
# [10] = qHTS assay for small molecule disruptors of the mitochondrial membrane potential - 5 hr assay (AID 651755; calls by dose curve; note: nearly all actives have a fitted effect of over 40% in size)
# Outline: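 Seed HepG2 overnight, add compound, incubate 5 hr at 37C and 5% CO2, stain 30 min with Mito-MPS, then measure monomer (490/535 nm) and aggregate (540/590 nm) fluorescence.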
# [11] = target: Tumor necrosis factor (Homo sapiens) (UniProt P01375); experiment: qHTS assay to identify small molecules that stimulate Tumor Necrosis Factor-alpha (TNF-alpha) secretion (AID 651757; active = well fitted curve in the direction sought with a large enough effect in the signal ratio; the % refers to the signal ratio)
# Outline: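 Using 3000 THP-1 cells per well, compounds and controls were applied for 17 hrs at 37 C. Detection followed with two labeled anti-TNF-alpha antibodies (cryptate donor, XL665 acceptor) for 3 hr at room temperature, measured by TR-FRET.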
# [12] = qHTS assay to identify small molecules that stimulate interleukin-8 (IL-8) secretion (AID 651758; active = well fitted activation curve with a large enough effect in the signal ratio; the % refers to the signal ratio; note: potency is the fitted concentration of half-maximal effect)
# Outline: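 Quantitative HTS in THP-1 monocytic cells at 2000 cells per well, with 16 hrs compound incubation at 37 C. IL-8 in the medium was then quantified by HTRF immunoassay, read after 1-3 hrs at room temperature.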
# [13] = qHTS assay for environmental chemicals that activate the Aryl hydrocarbon Receptor (AhR) signaling pathway (AID 651777); details: 1A2-DRE human hepatoma cells, luciferase, 24 h; activation: hits give high values; note: nearly all actives have a fitted effect of over 15% in size
# Outline: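 Following a 24 hr incubation with test chemicals at 37 C and 5% CO2, 1A2-DRE human hepatoma cells received One-Glo reagent; after 30 min at room temperature, luciferase output reflected CYP1A2 induction via AhR.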
# [14] = target: Peroxisome proliferator-activated receptor alpha (Homo sapiens) (UniProt Q07869); experiment: qHTS assay for small molecule agonists of the peroxisome proliferator-activated receptor alpha (PPARalpha) signaling pathway (AID 651778); details: PathHunter PPARalpha complementation, chemiluminescence, 6 h; hits give high values
# Outline: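 Cells plated at 2,000/well and held overnight at 37 C, 5% CO2, then compound added by pin tool for 6 hr; after PathHunter detection reagent and 60 min at room temperature, chemiluminescence from enzyme complementation was read.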
# [15] = target: Nuclear receptor ROR-gamma (Homo sapiens) (UniProt P51449); experiment: qHTS assay for small molecule antagonists of the retinoid-related orphan receptor gamma (ROR-gamma) signaling pathway (AID 651802);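 note: CHO cells with doxycycline-induced ROR-gamma expression; luciferase reporter luminescence driven by ROR response element; nearly all actives have a fitted effect of over 60% in size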
# Outline: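 Doxycycline-induced reporter activity in engineered CHO cells (TET-inducible ROR, RORE-LUC) was measured by luminescence after 16hr compound exposure at 37C.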
# Sequence of Luciferin 4-monooxygenase (Photinus pyralis) (P08659 whole entry, looked up): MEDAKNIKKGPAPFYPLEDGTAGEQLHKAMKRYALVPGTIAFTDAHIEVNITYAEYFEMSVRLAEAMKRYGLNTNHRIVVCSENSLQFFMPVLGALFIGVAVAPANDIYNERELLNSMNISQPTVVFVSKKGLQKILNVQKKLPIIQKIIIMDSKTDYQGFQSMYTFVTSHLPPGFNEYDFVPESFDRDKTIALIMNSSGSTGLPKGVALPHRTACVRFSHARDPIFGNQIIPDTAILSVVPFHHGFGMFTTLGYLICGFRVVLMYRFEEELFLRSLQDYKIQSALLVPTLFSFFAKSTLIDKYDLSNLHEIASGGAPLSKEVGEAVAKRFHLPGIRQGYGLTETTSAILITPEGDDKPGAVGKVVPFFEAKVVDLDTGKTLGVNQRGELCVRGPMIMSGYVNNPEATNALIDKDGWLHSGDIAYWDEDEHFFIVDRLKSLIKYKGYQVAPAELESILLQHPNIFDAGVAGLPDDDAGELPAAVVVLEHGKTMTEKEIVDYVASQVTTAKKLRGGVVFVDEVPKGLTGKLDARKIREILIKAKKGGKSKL
# Sequence of Nuclear receptor ROR-gamma (Homo sapiens) (P51449 whole entry, looked up): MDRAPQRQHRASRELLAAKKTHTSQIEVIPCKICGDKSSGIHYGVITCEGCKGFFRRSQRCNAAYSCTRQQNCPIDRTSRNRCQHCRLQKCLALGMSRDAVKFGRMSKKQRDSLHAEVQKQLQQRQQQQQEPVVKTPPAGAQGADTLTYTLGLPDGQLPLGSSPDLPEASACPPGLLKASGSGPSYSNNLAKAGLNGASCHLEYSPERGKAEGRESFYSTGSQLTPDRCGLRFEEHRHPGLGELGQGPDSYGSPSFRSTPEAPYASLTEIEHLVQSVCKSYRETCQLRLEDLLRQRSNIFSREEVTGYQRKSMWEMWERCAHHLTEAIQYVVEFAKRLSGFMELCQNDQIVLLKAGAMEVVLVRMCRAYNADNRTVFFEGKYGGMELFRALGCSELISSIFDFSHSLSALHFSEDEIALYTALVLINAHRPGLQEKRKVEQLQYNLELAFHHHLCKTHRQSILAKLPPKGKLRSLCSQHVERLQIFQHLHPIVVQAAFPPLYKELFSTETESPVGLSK
# Sequence of Peroxisome proliferator-activated receptor alpha (Homo sapiens) (Q07869 whole entry, looked up): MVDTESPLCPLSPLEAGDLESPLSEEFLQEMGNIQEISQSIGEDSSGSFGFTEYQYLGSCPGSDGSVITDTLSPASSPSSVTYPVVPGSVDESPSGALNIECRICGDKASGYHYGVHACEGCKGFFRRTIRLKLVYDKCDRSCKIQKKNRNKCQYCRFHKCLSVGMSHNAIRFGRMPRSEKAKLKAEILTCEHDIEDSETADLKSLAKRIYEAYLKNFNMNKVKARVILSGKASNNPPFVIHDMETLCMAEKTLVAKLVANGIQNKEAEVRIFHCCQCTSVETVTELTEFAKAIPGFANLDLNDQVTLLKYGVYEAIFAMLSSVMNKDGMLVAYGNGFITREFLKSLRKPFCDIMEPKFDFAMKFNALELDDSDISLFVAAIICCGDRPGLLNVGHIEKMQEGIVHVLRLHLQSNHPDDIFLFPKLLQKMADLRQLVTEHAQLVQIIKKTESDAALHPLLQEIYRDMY
# Sequence of Tumor necrosis factor (Homo sapiens) (P01375 whole entry, looked up): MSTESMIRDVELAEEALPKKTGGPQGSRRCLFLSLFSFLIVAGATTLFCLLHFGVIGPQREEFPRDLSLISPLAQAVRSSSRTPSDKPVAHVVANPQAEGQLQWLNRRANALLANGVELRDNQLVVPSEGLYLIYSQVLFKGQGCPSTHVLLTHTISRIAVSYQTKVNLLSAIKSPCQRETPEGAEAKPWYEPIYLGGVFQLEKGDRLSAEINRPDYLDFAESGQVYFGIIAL
# Sequence of Voltage-gated inwardly rectifying potassium channel KCNH2 (Homo sapiens) (Q12809 whole entry, looked up): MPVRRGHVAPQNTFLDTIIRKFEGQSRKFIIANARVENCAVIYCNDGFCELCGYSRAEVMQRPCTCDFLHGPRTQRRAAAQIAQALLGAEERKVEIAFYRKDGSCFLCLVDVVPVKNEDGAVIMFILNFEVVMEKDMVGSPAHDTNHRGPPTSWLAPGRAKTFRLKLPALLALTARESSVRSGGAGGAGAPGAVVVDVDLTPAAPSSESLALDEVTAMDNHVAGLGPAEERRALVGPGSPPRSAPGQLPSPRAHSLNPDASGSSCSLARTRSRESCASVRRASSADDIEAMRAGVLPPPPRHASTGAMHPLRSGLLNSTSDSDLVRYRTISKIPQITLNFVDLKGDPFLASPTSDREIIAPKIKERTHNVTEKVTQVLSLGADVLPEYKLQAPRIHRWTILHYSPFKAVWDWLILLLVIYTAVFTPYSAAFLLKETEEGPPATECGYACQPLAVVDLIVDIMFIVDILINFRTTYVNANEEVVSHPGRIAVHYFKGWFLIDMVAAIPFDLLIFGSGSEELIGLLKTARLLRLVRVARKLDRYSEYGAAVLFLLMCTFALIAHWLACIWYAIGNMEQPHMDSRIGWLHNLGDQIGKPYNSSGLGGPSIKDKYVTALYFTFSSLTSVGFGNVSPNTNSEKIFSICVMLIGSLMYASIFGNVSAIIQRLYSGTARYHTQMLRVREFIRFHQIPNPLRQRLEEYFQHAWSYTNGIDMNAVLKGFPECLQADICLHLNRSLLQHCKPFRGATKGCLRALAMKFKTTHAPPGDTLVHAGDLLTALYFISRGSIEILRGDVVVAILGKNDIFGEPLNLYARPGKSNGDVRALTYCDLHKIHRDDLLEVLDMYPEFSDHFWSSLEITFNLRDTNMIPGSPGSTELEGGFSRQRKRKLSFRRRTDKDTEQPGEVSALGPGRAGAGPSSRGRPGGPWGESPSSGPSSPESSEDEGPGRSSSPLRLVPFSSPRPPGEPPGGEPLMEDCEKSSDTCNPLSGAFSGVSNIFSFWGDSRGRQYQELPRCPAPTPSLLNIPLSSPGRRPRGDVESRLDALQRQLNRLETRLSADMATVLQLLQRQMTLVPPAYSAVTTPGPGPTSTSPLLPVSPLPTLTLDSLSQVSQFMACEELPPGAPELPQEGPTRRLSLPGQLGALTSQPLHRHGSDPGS
smiles,measurement,setting,value
CC/C(=C(/CC)c1ccc(OP(=O)(O)O)cc1)c1ccc(OP(=O)(O)O)cc1,Potency,[1],inactive
same,Potency,[2],inactive
same,Potency,[3],inactive
same,Potency,[4],inactive
same,"ratio activity, negative = inhibition",[5],2.34%
C[N+]1(C)[C@@H]2CC(OC(=O)C(O)(c3cccs3)c3cccs3)C[C@H]1[C@@H]1O[C@@H]12 (stereo partly specified),Potency,[1],inactive
same,Potency,[2],inactive
same,Potency,[3],inactive
same,Potency,[4],inactive
same,"ratio activity, negative = inhibition",[5],-1.55%
CN[C@@H]1[C@H](O[C@H]2[C@H](O[C@H]3[C@H](O)[C@@H](O)[C@H](N=C(N)N)[C@@H](O)[C@@H]3N=C(N)N)O[C@@H](C)[C@]2(O)C=O)O[C@@H](CO)[C@H](O)[C@H]1O,Potency,[1],inactive
same,Potency,[2],inactive
same,Potency,[3],inactive
same,Potency,[4],inactive
same,"ratio activity, negative = inhibition",[5],0%
CC(=O)Oc1cccc2c1C(=O)c1c(OC(C)=O)cc(C(=O)O)cc1C2=O,Potency,[1],inactive
same,Potency,[2],inactive
same,Potency,[3],inactive
same,Potency,[4],inactive
same,"ratio activity, negative = inhibition",[5],0.316%
CNC(=O)C[C@@H](N)C(=O)N[C@@H](C(=O)N[C@@H]1C(=O)N2[C@@H]1SC(C)(C)[C@@H]2C(=O)O)c1ccc(O)cc1,Potency,[1],inactive
same,Potency,[2],inactive
same,Potency,[3],inactive
same,Potency,[4],inactive
same,"ratio activity, negative = inhibition",[5],-2.79%
CC(C)[C@H](N)C(=O)OCC(CO)OCn1cnc2c(=O)[nH]c(N)nc21 (stereo partly specified),Potency,[1],inactive
same,Potency,[2],inactive
same,Potency,[3],inactive
same,Potency,[4],inactive
same,"ratio activity, negative = inhibition",[5],0.697%
CCCCCCOC(=O)c1cccnc1,Potency,[1],inactive
same,Potency,[2],inactive
same,Potency,[3],inactive
same,Potency,[4],inactive
same,"ratio activity, negative = inhibition",[5],2.38%
Cc1cc(-c2ccc(N=Nc3c(S(=O)(=O)O)cc4cc(S(=O)(=O)O)cc(N)c4c3O)c(C)c2)ccc1N=Nc1c(S(=O)(=O)O)cc2cc(S(=O)(=O)O)cc(N)c2c1O,Potency,[1],inactive
same,Potency,[2],9.07 µM (active)
same,Potency,[3],12.8 µM (active)
same,Potency,[4],12.8 µM (active)
same,"ratio activity, negative = inhibition",[5],8.59%
CCN(CC)CCOc1ccccc1OC,Potency,[1],inactive
same,Potency,[2],inactive
same,Potency,[3],inactive
same,Potency,[4],inactive
same,"ratio activity, negative = inhibition",[5],-7.82%
CNC(=O)OCc1cccc(COC(=O)NC)n1,Potency,[1],inactive
same,Potency,[2],inactive
same,Potency,[3],inactive
same,Potency,[4],inactive
same,"ratio activity, negative = inhibition",[5],-18.3%
O=C(NNCNNC(=O)c1ccncc1)c1ccncc1,Potency,[1],inactive
same,Potency,[2],inactive
same,Potency,[3],inactive
same,Potency,[4],inactive
same,"ratio activity, negative = inhibition",[5],-2.76%
[O]=[Bi][O]C(=O)[O][Bi]=[O],Potency,[1],inactive
same,Potency,[2],inactive
same,Potency,[3],inactive
same,Potency,[4],inactive
same,"ratio activity, negative = inhibition",[5],-4.42%
C[C@H](N)C(=O)N[C@@H](C)P(=O)(O)O,Potency,[1],inactive
same,Potency,[2],inactive
same,Potency,[3],inactive
same,Potency,[4],inactive
same,"ratio activity, negative = inhibition",[5],4.18%
O=C(O)Cc1cc(I)c(Oc2ccc(O)c(I)c2)c(I)c1,Potency,[1],inactive
same,Potency,[2],inactive
same,Potency,[3],inactive
same,Potency,[4],inactive
same,"ratio activity, negative = inhibition",[5],4.37% [at 17.1 µM]
COc1ccc2nc(NC(=O)Nc3ccccc3)sc2c1,Potency,[1],inactive
same,Potency,[2],0.721 µM (active)
same,Potency,[3],inactive
same,Potency,[4],inactive
same,"ratio activity, negative = inhibition",[5],-14.6%
CC(=O)c1ccc2c(c1)N(CCCN1CCN(CCO)CC1)c1ccccc1S2,Potency,[1],7.08 µM (active)
same,Potency,[2],inactive
same,Potency,[3],28.7 µM (active)
same,Potency,[4],16.1 µM (active)
same,"ratio activity, negative = inhibition",[5],-15.1%
COC1=C(OC)C(=O)C(C/C=C(\C)CC/C=C(\C)CC/C=C(\C)CC/C=C(\C)CC/C=C(\C)CC/C=C(\C)CC/C=C(\C)CC/C=C(\C)CC/C=C(\C)CCC=C(C)C)=C(C)C1=O,Potency,[1],inactive
same,Potency,[2],inactive
same,Potency,[3],inactive
same,Potency,[4],0.642 µM (active)
same,"ratio activity, negative = inhibition",[5],0.236%
CC1=C(/C=C/C(C)=C/C=C/C(C)=C/C(=O)Oc2c(C)c(C)c3c(c2C)CC[C@@](C)(CCC[C@H](C)CCC[C@H](C)CCCC(C)C)O3)C(C)(C)CCC1,Potency,[1],inactive
same,Potency,[2],inactive
same,Potency,[3],inactive
same,Potency,[4],5.73 µM (active)
same,"ratio activity, negative = inhibition",[5],-26.4%
CN1CCc2c(c3ccccc3n2Cc2ccccc2)C1,Potency,[1],5.01 µM (active)
same,Potency,[2],inactive
same,Potency,[3],inactive
same,Potency,[4],inactive
same,"ratio activity, negative = inhibition",[5],-4.6% [at 17.1 µM]
Cc1ncc[nH]1,Potency,[1],inactive
same,Potency,[2],inactive
same,Potency,[3],inactive
same,Potency,[4],inactive
same,"ratio activity, negative = inhibition",[5],-0.768%
same,Potency,[6],inactive
same,activation,[7],-3.81%
same,activation,[8],0.166%
same,Potency,[9],inactive
same,Potency,[10],inactive
same,Potency,[11],inactive
same,Potency,[12],inactive
same,activation,[13],0.165%
same,max response,[14],-1.93%
same,Potency,[15],inactive
CC/C=C\C/C=C\C/C=C\CCCCCCCC(=O)O,Potency,[1],inactive
same,Potency,[2],inactive
same,Potency,[3],inactive
same,Potency,[4],inactive
same,"ratio activity, negative = inhibition",[5],3.48%
same,Potency,[6],42.2 µM (active)
same,Potency,[9],inactive
same,Potency,[10],inactive
same,Potency,[11],inactive
same,activation,[13],0.211%
same,max response,[14],20%
same,Potency,[15],inactive
NC(N)=O,Potency,[1],inactive
same,Potency,[2],inactive
same,Potency,[3],inactive
same,Potency,[4],inactive
same,"ratio activity, negative = inhibition",[5],0.531%
same,activation,[8],1.05%
same,Potency,[9],inactive
same,Potency,[10],inactive
same,Potency,[11],inactive
same,max response,[14],-1.08%
same,Potency,[15],inactive
Oc1cccc(O)c1O,Potency,[1],inactive
same,Potency,[2],inactive
same,Potency,[3],inactive
same,Potency,[4],inactive
same,"ratio activity, negative = inhibition",[5],-1.18%
same,Potency,[6],5.96 µM (active)
same,activation,[7],2.6%
same,activation,[8],2.45%
same,Potency,[10],inactive
same,Potency,[12],75 µM (active)
same,activation,[13],-0.8%
same,max response,[14],0.0177%
same,Potency,[15],inactive
